Measurements taken from PubChem BioAssay.
Entries with a potency or affinity are not part of this list. The source made the active and inactive calls. The rule behind the calls is not given here.

The molecules below were run against Plasmodium falciparum protein kinase 6 (PK6, PF3D7_1337100) (UniProt Q8IDW1) (assay: PfPK6 kinase inhibitors, biochemical, TCAMS library (AID 1159586)). Details: recombinant PfPK6, Kinase-Glo ATP depletion luminescence.
Chain of Plasmodium falciparum protein kinase 6 (PK6, PF3D7_1337100) (Q8IDW1 1-305): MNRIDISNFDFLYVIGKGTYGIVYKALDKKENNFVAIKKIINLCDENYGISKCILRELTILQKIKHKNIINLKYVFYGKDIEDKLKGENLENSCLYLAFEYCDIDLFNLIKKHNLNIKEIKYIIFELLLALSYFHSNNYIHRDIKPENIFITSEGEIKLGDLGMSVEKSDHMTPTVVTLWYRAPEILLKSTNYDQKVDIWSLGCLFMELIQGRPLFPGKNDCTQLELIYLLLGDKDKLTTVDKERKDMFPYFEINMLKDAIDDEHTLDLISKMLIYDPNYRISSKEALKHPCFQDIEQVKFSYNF

outcome, inactive:
CC1(C)N=C(N)N=C(N)N1OCc1cccs1, CC(C)c1cn2c3c(cc(C(=O)N[C@@H](Cc4ccccc4)[C@H](O)CNC4CCOCC4)cc13)N(C)S(=O)(=O)CC2, COc1ccc2nccc([C@@H](O)CN3CCC(NC(=O)/C=C/c4ccc5[nH]c(=O)ccc5c4)CC3)c2c1, Cc1ccc(C(=O)NC2CCN(CCNC(=O)Nc3cc(C)nc4ccccc34)CC2)cc1, CCOC(=O)c1ccc2nc(-c3ccc(C(=O)NC4CCN(Cc5ccccc5)CC4)s3)[nH]c2c1, COc1ccc(C(=O)Nc2cc(Br)c3c(c2)CNCC3)cc1C(F)(F)F, C=CCn1c(Sc2ccc(C#N)c([N+](=O)[O-])c2)nnc1-c1ccc(OC)cc1, CC(C)c1ccc2[nH]c(C(=O)NC3CCC(N4CCCc5ccc(C#N)cc5C4)CC3)cc2c1 (stereo not given), OC[C@H](Nc1nc(C(Oc2ccccc2)c2ccccc2)nc2[nH]ncc12)c1ccccc1 (stereo not given in full), COc1ccccc1-n1c(-c2ccc3ccccc3c2)csc1=NC(=O)c1ccccc1, CN(C)Cc1c(O)ccc2[nH]c(-c3ccc(OC(F)(F)F)cc3)nc12, COc1ccc(CN2CCC(N3CCc4cc(NC(=O)c5cc(C)on5)ccc43)C2)cc1Cl (stereo not given), CCN(CC)CCNc1ccc(Nc2ccnc3cc4ccccc4cc23)cc1, c1cncc(CCNCc2cccc(-c3ccc(-c4nc5ccccc5[nH]4)s3)c2)c1, CNC(=O)c1cc(Nc2nnc(-c3ccc(C)c(S(=O)(=O)NC4CCCCC4)c3)c3ccccc23)ccc1OC
